Source: PubChem (Broad Institute)
Rows were chosen to be rich in hits. Some 1.8% of all compounds tested hit in one or more screens of this group.
RAD52 inh = RAD52 (human) annealing inhibition | recombinant RAD52 DNA annealing, FRET fluorescence | inhibition, % at 18.7 µM | actives 0.46% (n = 360,000);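 active = every replicate showing at least 50% inhibition; inconclusive = mean inhibition at least 50% but not in every replicate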
INS-1E GSIS act = primary screen for activators of insulin secretion dependent on glucose, INS-1E cells, GLuc reporter luminescence | AID 743287 | activation, % at 16.6 µM | INS-1E GLuc reporter insulin secretion, 2-3 h | actives 0.61% (n = 370,000);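 active = lowest replicate activation of at least 40%, so every replicate reaches that level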
RAD54 inh = inhibitors of human RAD54 branch migration; actives 0.14% (n = 360,000); RAD54 Holliday junction branch migration, FAM/BHQ fluorescence; Q92698; AID 602329; inhibition, % at 10.4 µM;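 active = mean normalized replicate activity at least 40 and at least half of replicates scoring 40 or more; inconclusive = only one of the two criteria met; inactive = mean below 40 and under half of replicates reaching 40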;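 note: inhibitors cause a drop in the FAM fluorescence signal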
Target sequence (Q92698 whole entry, looked up): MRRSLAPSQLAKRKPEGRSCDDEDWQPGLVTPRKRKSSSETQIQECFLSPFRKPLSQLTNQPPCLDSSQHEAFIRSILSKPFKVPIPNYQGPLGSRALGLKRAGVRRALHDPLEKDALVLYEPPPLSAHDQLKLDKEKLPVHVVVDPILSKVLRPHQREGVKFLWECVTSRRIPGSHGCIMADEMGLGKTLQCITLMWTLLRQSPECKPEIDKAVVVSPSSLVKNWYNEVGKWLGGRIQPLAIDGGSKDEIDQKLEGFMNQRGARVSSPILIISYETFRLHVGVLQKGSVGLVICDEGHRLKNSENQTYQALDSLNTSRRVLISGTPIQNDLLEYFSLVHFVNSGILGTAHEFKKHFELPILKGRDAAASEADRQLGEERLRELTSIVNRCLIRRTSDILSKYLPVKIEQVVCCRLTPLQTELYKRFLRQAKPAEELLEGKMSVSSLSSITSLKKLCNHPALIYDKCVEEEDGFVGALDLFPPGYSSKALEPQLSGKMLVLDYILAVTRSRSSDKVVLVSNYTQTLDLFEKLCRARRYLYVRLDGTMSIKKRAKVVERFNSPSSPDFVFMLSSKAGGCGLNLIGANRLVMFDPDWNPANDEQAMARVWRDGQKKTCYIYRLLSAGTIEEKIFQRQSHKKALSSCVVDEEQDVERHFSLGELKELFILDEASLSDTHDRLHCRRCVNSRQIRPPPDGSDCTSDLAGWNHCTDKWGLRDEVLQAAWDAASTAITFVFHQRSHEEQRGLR
EWS-Fli block = inhibitors of EWS/Fli oncoprotein transcriptional activity; actives 0.67% (n = 350,000); inhibition, % at 12.6 µM; A673 NR0B1-luciferase reporter, viability-normalised;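 active = mean inhibition of at least 50% after viability correction, with every replicate also passing that limit; inconclusive = mean reaches 50% but only one of two replicates passes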;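 note: firefly luciferase signal divided by Alamar Blue viability fluorescence both relative to DMSO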
CFTR F508del cor = correctors of CFTR F508del function in bronchial epithelial cells; CFBE cells, YFP halide quenching; stimulated with forskolin plus potentiator P3; % fluorescence drop versus neutral controls; activity (quench increase), % at 7.58 µM; actives 0.36% (n = 350,000); AID 720511;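 active = mean added fluorescence quench of at least 8% versus neutral control, with both replicates also reaching 8%; inconclusive = only one of the mean or replicate conditions met; inactive = mean below 8% and not both replicates reaching 8%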;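 note: cells transiently co-express mutant CFTR-F508del with the halide-sensitive YFP; corrector assay measuring rescue of mutant channel to the surface after 24 h compound exposure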
LGR2 antag = blocks bursicon-induced cAMP signaling via Drosophila LGR2; HEK293 LGR2, CRE-luciferase, bursicon-stimulated, 4 h; inhibition, % at 9.99 µM; actives 0.35% (n = 380,000);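 active = drop in luminescence signal, shown as inhibition above about 50% in the replicate tests, limit read from the data, passing the limit was not always enough; inconclusive = probably only some replicates passing the limit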;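 note: agonist challenge used bursicon conditioned medium at about half maximal strength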
RAD52 DNA ctr = DNA binding artifact in RAD52 counter-screen; actives 8% (n = 1,000); AID 652128; Salmon sperm DNA/acridine orange FP displacement; AC50, µM; shares compounds with RAD52 inh;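 active = fitted half-maximal concentration for signal loss at or below twice the highest dose tested, in every separate run, actives reach about 64 µM in these data; inconclusive = runs disagree, or flat partial signal loss, or poor fit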
Numbers stand for hits; . = inactive; ? = inconclusive; / = no result shown.

SMILES	RAD52 inh	INS-1E GSIS act	RAD54 inh	EWS-Fli block	CFTR F508del cor	LGR2 antag	RAD52 DNA ctr
CCC(C)(C)c1ccc(OCCCC[n+]2cccc(C)c2C)c(C(C)(C)CC)c1	66	/	.	?	.	/	.
CC(=O)Oc1ccc(-c2nc3ccccc3c(=O)o2)cc1	.	.	.	.	.	.	/
Cc1nnc(NC(=O)c2ccc(S(=O)(=O)N3CC(C)OC(C)C3)cc2)o1 (stereo not drawn)	.	.	.	/	.	.	/
COCCNC(=O)c1cc2c(=O)n(C)c3ccccc3c2n1C	.	.	.	.	.	.	/
COc1ccc(S(=O)(=O)Nc2ccc3c(c2)[C@H]2C[C@@H](CC(=O)N(C)C)O[C@H](CO)[C@H]2O3)cc1	.	.	/	.	.	/	/
CCC[C@@H](CN1CCC[C@H]1CN1C(N)=NC[C@H]1CC(C)C)N1C[C@@H](Cc2ccccc2)N(CCCC2CCCC2)C1=N	58	.	.	.	.	.	.
Cc1ccccc1S(=O)(=O)N1C[C@@H]2N[C@H](C1)C2c1ccc(/C=C/c2ccccc2)cc1 (stereo partly drawn)	/	.	/	/	/	/	/
COc1ccccc1CNc1nc(NCc2ccc(NC(C)=O)cc2)c2sccc2n1	51	.	.	.	.	.	.
COc1cc2c(cc1OC)C(c1ccccc1)=NCC2	.	.	.	.	.	.	/
NCCCC[C@@H]1NC(=O)c2cc([N+](=O)[O-])cc(F)c2NCCCC[C@@H](C(N)=O)NC(=O)CNC1=O	.	.	.	.	.	.	/
COc1ccc(NC(=O)Cc2nnc(SCC(=O)c3ccc(F)cc3)n2C)cc1	.	.	.	.	.	.	/
CN(C)CCCNC(=O)C[C@H]1C[C@H](C(=O)N2CCOCC2)[C@@]2(CCC3CCCC3)c3[nH]c4cc(-c5ccco5)ccc4c3CCN2C1=O	52	.	.	.	.	.	.
CCC(=O)c1ccc2c(c1)N(CCCN(C)C)c1ccccc1S2	70	/	.	.	.	/	.
Cc1ccccc1COC(=O)c1cc([N+](=O)[O-])ccc1N1CCOCC1	.	.	.	/	.	.	/
Cc1cccc2nc(-c3ccccc3)c(-c3ccc(CN4CCC(n5cc(-c6ccccc6)[nH]c5=O)CC4)cc3)nc12	62	.	/	.	.	.	.
CCC[C@@H](CN1CCC[C@H]1CN1C(N)=NC[C@@H]1Cc1ccccc1)N1C[C@@H](Cc2ccccc2)N(CCCC2CCCC2)C1=N	/	/	.	/	/	/	/
CN=C(C[N+](=O)[O-])NCCSCc1ccc(CN(C)C)o1	57	.	.	.	.	.	.
O=C(N/N=C/c1ccc(OC2CSC2)cc1)c1ccc(CN2CCOCC2)cc1	.	.	/	.	.	.	/
Cc1cc(C)c2c(=N)c3ccccc3n(CCCCCCCCn3c4ccccc4c(=N)c4c(C)cc(C)nc43)c2n1	67	.	/	.	.	.	16µM
COC(=O)C1=CN(Cc2ccc(C)cc2)C=C(C(=O)OC)C1c1cc(OC)c(OC)c(OC)c1	95	.	.	.	.	.	.
CN1CCN(CCCCOc2ccccc2C=O)CC1	87	.	.	.	.	.	.
CCC[C@@H](CN1CCC[C@H]1CN1C(N)=NC[C@H]1CC(C)C)N1C[C@@H](Cc2ccccc2)N(CCc2ccc(Cl)c(Cl)c2)C1=N	65	.	.	.	.	.	.
CS(=O)(=O)Nc1ccc(C(=O)NCCSCc2ccco2)cc1	/	/	.	/	/	/	/
C#CCOCCOCCOCCNc1nc(N2CCN(C(=O)CCCCCCCCCCNC(=O)[C@H](CCCCN)n3cc(CCO)nn3)CC2)nc(N2CCN(C(=O)CCCCCCCCCCNC(=O)[C@H](CCCCN)n3cc(CCCC(=O)O)nn3)CC2)n1	52	/	.	.	.	.	.
CCCN1CCc2c(sc(NC(=O)c3ccc(S(=O)(=O)N4CCCC4)cc3)c2C(N)=O)C1	.	.	.	/	.	.	/
SMILES	RAD52 inh	INS-1E GSIS act	RAD54 inh	EWS-Fli block	CFTR F508del cor	LGR2 antag	RAD52 DNA ctr
CN1CCN(CC(=O)Nc2nc3c(s2)CCCC3)CC1	.	.	.	.	.	.	/
COc1cccc(-c2nc(C(=O)NCCCN3CCOCC3)cc3c2[nH]c2ccccc23)c1	59	.	.	.	.	.	.
CCN(CC)c1ccc(C(=C2C=CC(=[N+](CC)CC)C=C2)c2ccc(N(CC)CC)cc2)cc1	52	/	.	.	.	/	.
COc1ccc(Nc2nc3cc(-c4ccsc4)sc3c(=O)n2C)cc1OC	.	.	.	.	.	.	/
C#CCOCCOCCOCCNc1nc(N2CCN(C(=O)C([C@@H](C)O)n3cc([C@@H](N)CCCCN)nn3)CC2)nc(N2CCN(C(=O)[C@H](CCC(=O)O)n3cc([C@@H](N)[C@H](C)CC)nn3)CC2)n1 (stereo partly drawn)	.	.	.	.	.	.	/
COC(=O)Nc1nnc(COc2cccc(C)c2)s1	.	.	/	.	.	/	/
Cc1ccc(S(=O)(=O)CC(CN2CCCCC2)N2CCCCC2)cc1 (stereo not drawn)	.	.	/	.	.	.	/
Cc1cc(-n2c(C)c3c(C)nnc(C)c3c2C)ccc1N	66	/	/	.	.	/	.
CC1(C)CC(Nc2ccc(Nc3ccccc3)cc2)CC(C)(C)N1	100	.	/	.	.	.	.
CN(C)CCCn1c(=S)[nH]c2sc3c(c2c1=O)CCCC3	97	.	.	.	.	.	.
CCc1ccc([C@H]2[C@@H]3C(=O)C[C@@H]4C(=O)N(CC)C(=O)[C@@H]4[C@@H]3CN2S(=O)(=O)c2ccc(C)cc2)cc1	.	.	.	.	.	.	/
COC(=O)c1cccc(C23CC4(C2)[C@H](CN(CC2CCCCC2)[C@@H]4c2ccccc2)C3c2ccccc2)c1 (stereo partly drawn)	.	.	.	.	.	.	/
Cc1cc(C)n(-c2nc(NCCN(C)C)c3c4c(sc3n2)CCCC4)n1	83	53	/	.	.	.	.
COc1ccc(CNC(=O)COC(=O)c2cncc(Br)c2)cc1	.	.	.	.	.	.	/
CN1CCN(C2Cc3cc(Cl)ccc3Sc3cc(F)ccc32)CC1 (stereo not drawn)	54	.	/	.	.	.	.
O=C(CCNS(=O)(=O)c1ccccc1F)N1CCN(C(c2ccccc2)c2ccccc2)CC1	.	.	.	.	.	.	/
Cc1cc(C)c2sc(N(CCCN(C)C)C(=O)CN3C(=O)c4ccccc4C3=O)nc2c1	67	/	.	.	.	.	.
